# According to the supplement of paper PMC5499739:
# Over roughly 16,000 sequences, “Z-score” has its median near -0.37; the highest 2% begin near 3.2. This excerpt belongs to a sample that is enriched for the highest values.
# Tested on: RBM10 RRM1-ZnF (GST-tagged construct)
# Assay: RNAcompete 7-mer binding Z-score; higher = stronger binding preference
# Procedure: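 RNAcompete: 20 pmol GST-tagged RBM10 RNA-binding constructs were incubated with a designed RNA pool of about 241,000 sequences up to 41 nt (1.5 nmol) on glutathione beads for 30 min at 4 °C and washed. Bound RNAs were identified by microarray hybridisation. Each RNA 7-mer is scored by a one-sided Z-score of its enrichment, computed over probes that contain the 7-mer within longer pool sequences.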
row,Sequence,RNAcompete 7-mer binding Z-score
1,CCGGGUA,0.625
2,GAGAAGG,4.53
3,CGGGAAA,2.41
4,GUGGGAG,4.08
5,AUAUCCU,-0.789
6,UAUGGCG,0.537
7,GGCGGGG,3.96
8,CGUUACU,-0.558
9,GUUGCGU,0.257
10,AGAAGGC,0.699
11,ACAGAGG,1.59
12,UCCGAUA,-0.746
13,UUACUAC,-0.707
14,GUUAGGU,1.86
15,AGGUACG,0.751
16,AAAAGGG,3.8
17,CAAUGGA,1.1
18,GGUGGGA,4.26
19,UAUACGU,-0.357
20,AUGGGUG,4.03
21,GUGAGGC,1.53
22,AGUGGGC,2.67
23,UGGAAGG,4.12
24,CGGCGGA,0.862

row,Sequence,RNAcompete 7-mer binding Z-score
1,UCGUACU,-0.539
2,CGGAGAA,1.36
3,GUGGGGU,4.71
4,GUGGCGC,0.992
5,UAGGGCU,1.42
6,UGUACAC,-0.24
7,AGGAUAG,2.16
8,UCCGAUG,-0.464
9,UAGGAGG,2.77
10,GGUAUGG,4.22
11,UGCGACA,-0.145
12,GAGAUGG,3.54
13,GGGACGG,3.45
14,UGGGCAG,2
15,AGAUGGA,2.97
16,AAAUUCA,-0.668
17,CAUUUAC,-0.85
18,UCCCUUU,-0.912
19,ACCGUUC,-0.948
20,CAGAAGG,1.57
21,AAUUGGG,2.54
22,GGUGUGG,4.32
23,AAGGUGA,3.66
24,UAGAACU,-0.155

row,Sequence,RNAcompete 7-mer binding Z-score
1,UGAAGGU,2.57
2,UAAGGAG,1.97
3,CUCGCAG,-0.11
4,UAGAUGG,2.26
5,AGAACGG,1.53
6,AUCACAU,-0.457
7,GAGGGAG,3.2
8,GCGUGGG,3.53
9,UAGUCAU,-0.444
10,GUGUGGU,2.39
11,AAUGGGA,4.35
12,UAUGUGA,0.118
13,UUGCCGU,-0.659
14,GAAGGGC,2.98
15,CGGAAGC,0.283
16,UCAGCGG,0.309
17,UUGUGGG,2.83
18,AGCUCUA,-0.629
19,AUGAGGU,1.9
20,GGGGCGA,2.46
21,AGUGGGG,4.49
22,UAAGGUA,1.5
23,GGUAGGU,3.31
24,CCUGAUC,-0.792

row,Sequence,RNAcompete 7-mer binding Z-score
1,CAUAGGG,1.51
2,AAGGAAG,3.84
3,GGGGUGC,2.92
4,UAAGGUG,2.16
5,CAGGUUG,2.04
6,AGCAUUC,-0.694
7,AUGAAGG,2.96
8,AGAGCUG,0.163
9,GGGUGUA,3.43
10,GAGGAUA,2.15
11,AGAGCAG,0.699
12,AAUUUGA,-0.399
13,UGGAUGA,2.17
14,CGGAAGA,0.923
15,GGGAUUC,1.12
16,CAGGGUG,3.21
17,GUAUGUG,1.07
18,AACGGGA,3.45
19,AUGUGGC,0.586
20,AAUGGGU,3.89
21,GGGGGCG,2.47
22,ACUUAGU,-0.435
23,AGAUAGU,0.0853
24,UCCAACC,-0.805

row,Sequence,RNAcompete 7-mer binding Z-score
1,GGAAGGU,4.23
2,CUGUUAA,-0.779
3,GGGUGGU,4.8
4,GGGAAGU,3
5,UUAGAGG,1.31
6,GGGCUCA,0.485
7,CUCAGGU,-0.0447
8,GGGCGGU,2.28
9,CGAGCGU,0.0495
10,GGCGUGC,0.738
11,CGGAAAG,1.84
12,CGACUUC,-0.785
13,AGAGGUG,2.04
14,GAGCGGA,3.98
15,AGGAAGG,4.31
16,GACUUGA,-0.496
17,GGAGGGC,3.13
18,AUGACGC,-0.383
19,CAGUAUU,-0.646
20,GCAGGGA,2.92
21,GCAGGGC,1.35
22,CAGGGAG,2.8
23,AAGGAUG,4.14
24,CUUGCCU,-0.824

row,Sequence,RNAcompete 7-mer binding Z-score
1,GGGGGUC,2.18
2,AAAUGGG,4.08
3,CGACCGA,-0.519
4,GGACAGU,0.842
5,UAUGGCA,0.413
6,GGUUUGG,3.62
7,AGGAUGC,1.03
8,CGGUGGG,3.2
9,ACUAGGA,0.719
10,UUCGUUG,-0.162
11,CACGGGG,2.66
12,GGGGGAA,3.15
13,GGGUAGC,2.73
14,CCUCGCU,-0.681
15,GAUAAGG,3.91
16,AGGGCGG,2.1
17,GUGACGG,2.02
18,UGCCGAC,-0.652
19,GCAAGGG,3.46
20,CCUUGUA,-0.733
21,CCAGACC,-0.642
22,UGUCCAC,-0.558
23,AUAGCCU,-0.724
24,UUUGACC,-0.88

row,Sequence,RNAcompete 7-mer binding Z-score
1,GAAGGCU,0.621
2,CAAGGAA,1.48
3,ACGUGGG,2.43
4,UUGGUGU,1.51
5,CUAUCGG,-0.5
6,GGGUAAC,2.4
7,AAUGGUU,2.44
8,GCACCCU,-0.496
9,UGGUGUA,1.52
10,CAGGGGA,2.99
11,AUCCGAU,-0.717
12,GUUCGCA,-0.652
13,CCCCGAC,-0.0772
14,UCGAGGG,1.95
15,GGGGAGC,2.29
16,CUACAGA,-0.636
17,GUAGACC,0.00729
18,GCCAGAG,0.00729
19,CGGGAUG,2.48
20,GUGGGAC,2.35
21,UAAGGCA,0.888
22,GCGGUGU,1.1
23,CCGAAUU,-0.815
24,GCUCCCA,-0.574

row,Sequence,RNAcompete 7-mer binding Z-score
1,UGACAGG,2.13
2,AAGGAAA,3.36
3,AGCAAUC,-0.435
4,AGCAUAA,-0.292
5,UAGCGGA,1.13
6,UUGGGAU,2
7,GUUACGG,0.859
8,UUCCAUC,-0.675
9,UAAAUAG,-0.0674
10,AGAAGGA,3.99
11,GUCUCAU,-0.642
12,AGGGAUG,4.59
13,ACUGGGU,2.06
14,GGGAAAG,4.79
15,ACGCCGC,-0.633
16,AACGUCA,-0.574
17,GAAGGUC,1.25
18,AAUGGAC,2.03
19,CAGGUGA,1.49
20,AGGGGUG,3.85
21,GUGGGUG,4.14
